Data taken from PubChem BioAssay (NCATS).
Records with an inconclusive call do not appear. Where a call stands in place of a potency, no number is given. Activity calls are given as the source filed them. The call rests on the fitted dose curve; in most records, active means well fitted inhibition curve with a large enough effect; inconclusive means small, poorly fitted or top-dose-only effect; inactive means flat fitted curve, though single readings scatter. Non-standard residues stand in square brackets, D forms with d. Residues, ends and D or L forms follow the SMILES beside them. *: point of attachment. Nva = CCC[C@H](N)C(=O)O; Cbz = O=C(OCc1ccccc1)*

The compounds below were run on MKL-2 (assay: qHTS assay to identify novel small-molecules to repurpose for Merkel cell carcinoma treatment (AID 1296009; further: nearly all actives have a fitted effect of over 60% in size)). Settings: MCC and control cell lines, CellTiter-Glo viability, 72 h; series mostly up to 46 µM.
Procedure, shortened: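 Viability readout: ATP luminescence (CellTiter-Glo) after 72 hr drug exposure at 37 degree celsius. Dose-response format was 8 points for NPC and 11 points for MIPE; data normalized to in-plate controls.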
Potency means the concentration at half of the fitted maximal effect.

SMILES | Potency
CON=C(C(=O)N[C@@H]1C(=O)N2C(C(=O)O)=C(Cn3ccc(=N)n3CCO)CS[C@H]12)c1csc(N)n1 | inactive
O=C(O)C=Cc1ccc(Cn2ccnc2)cc1 | inactive
NC(=O)c1ncn([C@@H]2O[C@H](CO)[C@@H](O)[C@@H]2O)c1O | inactive
OCCN1C[C@H](O)[C@@H](O)[C@H](O)[C@@H]1CO | inactive
c1ccc(CNc2nc(NCc3ccccc3)c3ccccc3n2)cc1 | 18.7 µM (active)
CCC[C@@H](C=O)NC(=O)[C@H](CC(C)C)NC(=O)[C@H](CC(C)C)NC(=O)OCc1ccccc1 (Cbz-Leu-Leu-[Nva]-aldehyde) | 0.833 µM (active)
COC(=O)C1C2CC3c4[nH]c5cc(OC)ccc5c4CCN3CC2CC(OC(=O)c2cc(OC)c(OC)c(OC)c2)C1OC (stereo not given) | inactive
C=C[C@@H]1CN2CCC1C[C@H]2[C@H](O)c1ccnc2ccc(OC)cc12 (stereo not given in full) | inactive
CC(=CC(=O)Nc1ccccc1C(=O)O)c1ccc2ccccc2c1 | inactive
C=C1C[C@@]2(O)O[C@@]3(C[C@H]2C(C)C)[C@H](C)CC[C@H]13 | inactive
O=C1c2cccc(O)c2C(=O)c2c(O)cc(CO)cc21 | inactive
CC(=O)O[C@H]1C[C@@H]2CC[C@H]3[C@H]4C[C@H]([N+]5(C)CCCCC5)[C@@H](OC(C)=O)[C@@]4(C)CC[C@@H]3[C@@]2(C)C[C@H]1N1CCCCC1 | inactive
CN(C)CC[C@H](c1ccc(Cl)cc1)c1ccccn1 | inactive
CCCCCCCN(CC)CCCC(O)c1ccc(NS(C)(=O)=O)cc1 (stereo not given) | inactive
C[C@H](NC(=O)Cc1cc(F)cc(F)c1)C(=O)N[C@H](C(=O)OC(C)(C)C)c1ccccc1 | inactive
